# Tb PYK inh: T. brucei pyruvate kinase inhibition; TbPYK enzyme, Kinase-Glo Plus ATP luminescence, 45 min; 410,000 tested, 0.12% active; Q57TT1; Potency, µM (doses to about 76.8 µM), for the others: top-dose activity, negative = inhibition, usual class: inhibitors; further: potency means the concentration at half of the fitted maximal effect; on the % scale 0 is the no-effect control and ±100 the full control effect; nearly all actives have a fitted effect of over 50% in size
#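 Quantitative HTS: titrated library compounds versus trypanosomal pyruvate kinase in TEA buffer (pH 7.2) containing KCl, MgCl2, BSA and Tween-20. Reactions were initiated with ADP, 130 uM final. Kinase-Glo Plus luminescence was read after 45 min at RT.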
# Cycloheximide cs: counter-screen for Shiga toxin inhibitors: cycloheximide protein synthesis inhibition; cell reporter, cycloheximide protein synthesis inhibition counterscreen; max response, %; 300,000 tested, 12% active; AID 2314; in the data active means max response mostly above about 13%, no sharp cut-off; inactive means mostly below about 14%; further: read at 38.3 µM for the half of the compounds with a filed dose; 0% is about no effect
# LmPK inh: inhibitors of Leishmania mexicana pyruvate kinase; purified LmPK, Kinase-Glo ATP luminescence, 1 h; Q27686; AID 1721; Potency, µM (highest dose often 57.5 µM), for the others: at the top dose activity change, negative = inhibition, usual class: inhibitors; 290,000 tested, 0.37% active; further: potency means the concentration at half of the fitted maximal effect; on the % scale 0 is the no-effect control and ±100 the full control effect
# Target sequence (Q27686 whole entry, looked up): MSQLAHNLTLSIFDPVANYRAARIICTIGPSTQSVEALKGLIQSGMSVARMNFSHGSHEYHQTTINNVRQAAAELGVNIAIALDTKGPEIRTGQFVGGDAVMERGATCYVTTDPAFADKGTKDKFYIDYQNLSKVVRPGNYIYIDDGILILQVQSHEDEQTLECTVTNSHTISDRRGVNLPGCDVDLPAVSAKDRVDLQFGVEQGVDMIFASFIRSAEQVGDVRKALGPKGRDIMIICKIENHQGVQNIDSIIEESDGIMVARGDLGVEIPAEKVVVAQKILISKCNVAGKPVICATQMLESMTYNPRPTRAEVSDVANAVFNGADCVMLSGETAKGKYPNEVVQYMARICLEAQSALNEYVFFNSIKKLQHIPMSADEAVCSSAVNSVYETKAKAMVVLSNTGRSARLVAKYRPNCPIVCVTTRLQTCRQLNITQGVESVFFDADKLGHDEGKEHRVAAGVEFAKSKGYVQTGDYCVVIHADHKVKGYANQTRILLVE
#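 In 50 mM imidazole pH 7.2 with 7 mM MgCl2, LmPK (0.1 nM) turned over PEP (0.5 mM) and ADP (0.1 mM) for 1 h at room temperature. Luciferase read-out of ATP.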
# FBPA Giardia inh: blocks Giardia fructose-bisphosphate aldolase activity. Potency, µM (top dose mostly 59.6 µM), without a hit: at the highest dose activity, negative = inhibition, usual class: inhibitors. A8B2U2. AID 2451. 290,000 tested, 0.71% active. purified Giardia FBPA; further: potency means the concentration at half of the fitted maximal effect; on the % scale 0 is the no-effect control and ±100 the full control effect; nearly all actives have a fitted effect of over 55% in size
#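 Giardia FBPA (40 nM reagent) was preincubated 10 min at RT with compound (up to 57.5 uM final), then substrate plus GAPDH/TPI/NAD/arsenate coupling system with diaphorase/resazurin was added; resorufin fluorescence (525/598 nm) was read after 20 min.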
# Sm TGR block: blocks Schistosoma mansoni thioredoxin glutathione reductase; Q962Y6; Potency, µM (doses to about 114 µM), for the others: at the highest dose activity change, negative = inhibition, usual class: inhibitors; AID 485364; 360,000 tested, 3% active; purified TGR, DTNB reduction, TNB absorbance 405 nm; further: potency means the concentration at half of the fitted maximal effect; on the % scale 0 is the no-effect control and ±100 the full control effect; nearly all actives have a fitted effect of over 60% in size
#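 Kinetic colorimetric format: TGR-catalysed, NADPH-driven DTNB reduction monitored via TNB absorbance. Enzyme dispensed at 20 nM; compound exposure 15 min at room temperature before reaction start.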
# Shiga toxin inh: blocks Shiga toxin action in Vero cells; Vero cells, Shiga toxin protein synthesis inhibition reporter; 290,000 tested, 9.2% active; inhibition, % at 38.7 µM; in the data active means inhibition mostly above about 28%, no sharp cut-off; inactive means mostly below about 43%; further: 0% is about no effect
# * marks the source's active call; other numbers are inactive results; ? = inconclusive; nt = no result shown; [ ] = another dose, or the depositor's remark. This excerpt belongs to a sample that is enriched for hits. Unless noted, the call rests on the fitted dose curve; in most records, active means well fitted curve in the direction sought with a large enough effect; inconclusive means small, poorly fitted or top-dose-only effect, or another doubt; inactive means no such curve, though single readings can be large; an effect the other way counts as inactive or inconclusive.
SMILES,Tb PYK inh,Cycloheximide cs,LmPK inh,FBPA Giardia inh,Sm TGR block,Shiga toxin inh
CCCCNC(=O)CSc1nc2cc3c(cc2c(=O)n1CCCC(=O)NCc1ccc(OC)cc1)OCO3,-5.7%,nt,nt,nt,6.1%,nt
C(=N\Nc1nn[nH]n1)/c1ccccc1,0.7%,-3.2,0.2%,?,0.1%,-7.1
C#CCNC(=O)C1=C[C@H](C2CCCCC2)[C@@H](CCCO)[C@H](OCC)O1,-1.2%,-2.1,3.8%,4.0%,17.8µM*,13.8
Oc1ccc(Cl)cc1C1=Nc2ccccc2N=C(c2cccc(Br)c2)C1,5.6%,nt,nt,nt,-1.6%,nt
COc1ncc2nc(C)c(=O)n(C3CC3)c2n1,nt,nt,nt,-15.6%,nt,nt
Nc1nc(CN2CCN(c3ccccc3F)CC2)nc(Nc2ccc3c(c2)OCCO3)n1,-11.5%,-3.6,0.3%,-3.2%,-7.5%,-16.3
CCOC(=O)c1c(C)[nH]c(C(=O)NNC(=O)c2ccc(Br)cc2)c1C,5.1%,nt,nt,nt,3.1%,nt
CN(CC[C@@H](Oc1ccc(-c2ccccc2)cc1)c1ccc(F)cc1)CC(=O)O,nt,nt,nt,-10.5%,nt,nt
Cc1ccccc1N=C1Nc2ccccc2CS1,-11.5%,29.0*,-26.8%,-5.0%,11.9%,121.5*
CCSc1nc(=S)n(-c2ccccc2)c(C)c1C(C)=O,2.5%,-3.8,-1.7%,4.1%,11.0%,-9.8
O=C(O)CNC(=O)c1ccc(NC(=O)/C(=C/c2cccc([N+](=O)[O-])c2)NC(=O)c2ccco2)cc1,-7.1%,0.8,-2.5%,3.6%,?,-10.7
O=c1ccc(=O)n(-c2ccccc2)[nH]1,-15.7%,-1.8,-17.0%,-0.3%,5.01µM*,40.2
COCCn1c(C)c(C)c(S(=O)(=O)c2ccccc2)c1N,-7.8%,-1.7,4.2%,-27.5%,1µM*,-4.0
CC(C)(C)C(=O)O/N=C(\N)c1c(Cl)cccc1Cl,-0.6%,-1.8,-2.1%,7.3%,-6.7%,4.3
N#C/C(=C/c1ccc(N2CCCCC2)o1)c1cccc(F)c1,-37.8%,39.2*,-1.3%,?,2.51µM*,64.8*
O=C(CSc1ccc(Cl)cc1)NCC1CCCO1 (configuration not stated),1.1%,16.8*,-4.2%,8.0%,5.3%,-2.6
COc1ccc(NC(=O)Cn2c(=O)oc3ccccc32)cc1,-13.9%,1.9,-0.6%,2.2%,-1.8%,-1.7
FC(F)(F)Oc1ccccc1-c1nnc(-c2cccc(C(F)(F)F)c2)o1,-0.6%,-2.3,0.4%,-2.6%,4.9%,-7.4
CCC(C)NC(=O)c1cc(-c2ccc3c(c2)OCO3)on1 (configuration not stated),-5.3%,38.2*,-6.3%,0.8%,-13.3%,56.8*
O=C(Cn1nnc(-c2cccs2)n1)NCCc1ccccc1,1.4%,20.0*,0.8%,2.5%,-8.4%,28.5
Cc1cccc(NC(=O)CN(C)S(=O)(=O)c2ccc3c(c2)c(=O)n(C)c(=O)n3C)c1,-1.0%,nt,nt,nt,0.8%,nt
Fc1ccc(-c2nnsc2Sc2ccccn2)cc1,-8.0%,33.6*,-6.7%,4.0%,9.3%,67.1*
Cc1cccc(NC(=O)c2cc(-c3cc(C)ccc3O)n[nH]2)c1,-3.7%,39.6*,1.0%,4.2%,-17.6%,108.4*
CCCNC(=O)c1ccc(COc2ccc(Cl)cc2)o1,1.1%,6.2,-6.8%,8.3%,?,-1.8
COc1cc(C(=O)N2CCN(S(=O)(=O)c3cccc(F)c3)CC2)ccc1OCC(=O)N1CCOCC1,-0.9%,nt,nt,nt,4.4%,nt
SMILES,Tb PYK inh,Cycloheximide cs,LmPK inh,FBPA Giardia inh,Sm TGR block,Shiga toxin inh
COC(=O)C/C=C\[C@H](C)[C@@H](OCc1ccccc1Br)C(C)C,nt,nt,nt,1.3%[12.9 µM],nt,nt
Cc1ccc(CNC(=O)C2CCC(=O)N(CCc3ccc(Cl)cc3)C2)cc1 (configuration not stated),2.4%,46.5*,-3.3%,-0.1%,8.3%,85.3*
Cc1csc2nc(CCNS(=O)(=O)c3ccccc3)cn12,-5.3%,nt,nt,nt,-3.5%,nt
CSc1nc2ccc(NC(=O)c3ccc(=O)n(C)n3)cc2s1,-1.0%,19.1*,?,-4.0%,29.4%,42.4*
Cc1nc(NC(=O)c2ccccc2)sc1-c1csc(N)n1,-7.8%,29.3*,-18.7%,-17.4%,1.2%,48.4*
Cc1ccc(S(=O)(=O)N/N=C/c2cc([N+](=O)[O-])ccc2O)cc1[N+](=O)[O-],3.2%,3.7,0.8%,0.1%,28.2µM*,77.2
N#CCCN(C(=O)CSc1ncccn1)c1ccc2c(c1)OCCO2,5.4%,nt,nt,nt,2.1%,nt
O=C(N/N=C\c1cc([N+](=O)[O-])ccc1N1CCOCC1)c1ccccn1,-10.2%,3.1,0.3%,?,-3.0%,-8.5
O=C(CSc1ccc(F)cc1)Nc1ccccc1Br,-5.6%,32.6*,6.3%,0.1%,5.0%,65.7
CC(CCc1ccccc1)NC(=O)CCNC(=O)c1ccccc1Cl (configuration not stated),0.0%,nt,nt,nt,nt,nt
Cc1cc(C)nc(N/N=C/c2ccccc2OCc2cccc(Br)c2)n1,1.7%,14.4*,-2.5%,-12.5%,-0.2%,16.8
COc1ccc(N=Nc2c(N)nn(C)c2N)cc1,0.0%,nt,nt,nt,nt,nt
O=C1c2c(O)cccc2C(C2OC(CO)[C@@H](O)[C@H](O)[C@H]2O)c2cc(CO)cc(O)c21 (some centres not stated),-0.8%,nt,nt,nt,39.8µM*,nt
Nc1cc(N)nc(SCCc2ccccc2)n1,-1.9%,16.5*,-3.7%,-6.0%,5.3%,26.3
C/C=C(\C)C(=O)NCCN1C2=NC[C@H](Cc3ccc(O)cc3)N2C[C@H]1Cc1ccc(O)cc1,1.8%,0.2,-3.3%,17.1%,50.1µM*,11.8
O=Cc1[nH]c2ccccc2c1N(C(=O)CCl)c1ccccc1,2.0%,-3.1,2.8%,-7.5%,0.891µM*,-4.8
CCN1C(=O)[C@H]2[C@@H](c3ccc(Cl)cc3)N3C(=O)CN(CCOC)C(=O)[C@@]3(Cc3ccccc3)[C@H]2C1=O,-3.2%,1.2,-5.0%,-13.6%,11.9%,-5.7
O=C(Nc1cccc(S(=O)(=O)NC2=NCCC2)c1)c1ccccc1OC(F)F,0.2%,nt,nt,nt,1.5%,nt
COc1ccc(NC(=O)C2Cc3c(-c4cccc(C(C)=O)c4)ccnc3O2)cc1 (configuration not stated),6.7%,nt,nt,nt,nt,nt
